Test results reported in PubChem BioAssay (Tox21).
Where “and” joins values, the source holds several entries; their conditions need not be identical. Equal values may be shown once. Inconclusive results are not listed. Entries that show only a call come without a potency. Where a structure was tested more than once in an assay, its records may differ in their call. Calls of active or inactive are those of the source. The call rests on the fitted dose curve; in most records, active means well fitted curve in the direction sought with a large enough effect in the repeat runs; inconclusive means weak or mixed curves; inactive means no such curve, though single readings can be large; an effect the other way counts as inactive or inconclusive.

Test: qHTS RealTime-Glo MT Cell Viability Assay in HEK293 cells - 0 hour (AID 1224880); further: top concentration of the series differs between compounds; nearly all actives have a fitted effect of over 45% in size
Settings: RealTime-Glo luminescence; series mostly up to 76.8 µM
Outline: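 Nonlytic bioluminescent viability monitoring. HEK293 at 600 cells/well with reagent; 5 h settle; compound transfer by pintool; plates held at 37 C and read at set time points.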

Row | SMILES | outcome
1 | Cc1ccc(N)cc1 | inactive
2 | CC[N+](=O)[O-] | inactive
3 | CN1C(=O)CCS(=O)(=O)C1c1ccc(Cl)cc1 (stereo not drawn) | inactive
4 | C=CC(=O)OCC(CC)CCCC (stereo not drawn) | inactive

Test: A CellTox Green Cytotoxicity Assay to monitor cytotoxicity in HEK293 cells - 32 hour (AID 1224881); further: nearly all actives have a fitted effect of over 40% in size; further: potency means the concentration at half of the fitted maximal effect
Settings: CellTox Green fluorescence; series mostly up to 76.8 µM
Outline: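 Cytotoxicity was tracked continuously in HEK293 cells by a DNA-binding dye excluded from viable cells. Compounds were transferred in DMSO 5 h after seeding; fluorescence was recorded at intervals up to 40 h.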

Row | SMILES | Potency
5 | [N-]=[N+]=CC(=O)OC[C@H](N)C(=O)O | inactive
6 | CCOP(=S)(OCC)Oc1ccc([N+](=O)[O-])cc1 | inactive
7 | Cl[C@H]1OCCO[C@@H]1Cl | inactive
8 | Nc1ccc(N)cc1 | inactive
9 | CCCCCCCCCCCCCCCCCC(=O)O | inactive
10 | O=C(O)CCCc1ccc(N(CCCl)CCCl)cc1 | inactive
11 | OC[C@@H](O)[C@H]1O[C@@H]2O[C@H](C(Cl)(Cl)Cl)O[C@@H]2[C@H]1O | inactive
12 | CC(C)c1cccc(C(C)C)c1O | 24.5 µM (active) and 43.6 µM (active) and inactive
13 | CC(C)CCCCCCOC(=O)c1ccccc1C(=O)OCCCCCCC(C)C | inactive
14 | O=P1(NCCCl)OCCCN1CCCl (stereo not drawn) | inactive
15 | CNC(=O)O/N=C(\SC)C(=O)N(C)C | inactive
16 | O=C(O)Cc1ccccc1 | inactive
17 | N#Cc1cccc(C#N)c1 | inactive
18 | Oc1c(Br)cc(Br)cc1Br | inactive
19 | c1ccc2c(c1)CCCC2 | inactive
20 | O=[N+]([O-])c1ccc(Cl)cc1 | inactive

Row | SMILES | Potency
21 | C/C=C/c1ccc2c(c1)OCO2 | inactive
22 | CN(C)C(=O)C(c1ccccc1)c1ccccc1 | inactive
23 | CC12CC1(C)C(=O)N(c1cc(Cl)cc(Cl)c1)C2=O (stereo not drawn) | inactive
24 | Cc1ccccc1N | inactive
25 | Clc1cnc(Oc2ccc(Oc3ncc(Cl)cc3Cl)cc2)c(Cl)c1 | 27.5 µM (active)
26 | CC(=O)/C=C/c1ccccc1 | inactive
27 | CC(=O)C1CCOC1=O (stereo not drawn) | inactive
28 | Cc1ccc(N=C=O)cc1N=C=O | inactive
29 | C=CC(=O)OCCCCCC(C)C | inactive
30 | COC(=O)Nc1cccc(OC(=O)Nc2cccc(C)c2)c1 | inactive
31 | O=S(=O)(O)OOS(=O)(=O)O | inactive
32 | Cc1ccc(N)cc1 | inactive
33 | CC[N+](=O)[O-] | inactive
34 | CN1C(=O)CCS(=O)(=O)C1c1ccc(Cl)cc1 (stereo not drawn) | inactive
35 | C=CC(=O)OCC(CC)CCCC (stereo not drawn) | inactive

Test: A CellTox Green Cytotoxicity Assay to monitor cytotoxicity in HepG2 cells - 0 hour (AID 1224882); further: nearly all actives have a fitted effect of over 35% in size; further: potency means the concentration at half of the fitted maximal effect
Settings: CellTox Green fluorescence; series mostly up to 76.8 µM
Outline: (§1)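 Real-time, homogeneous cytotoxicity readout: dead-cell DNA staining by CellTox Green in HepG2 monolayers, fluorescence measured at timed intervals up to 40 h of continuous compound exposure.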

Row | SMILES | Potency
36 | [N-]=[N+]=CC(=O)OC[C@H](N)C(=O)O | 34.7 µM (active) and inactive
37 | CCOP(=S)(OCC)Oc1ccc([N+](=O)[O-])cc1 | inactive
38 | Cl[C@H]1OCCO[C@@H]1Cl | inactive
39 | Nc1ccc(N)cc1 | inactive
40 | CCCCCCCCCCCCCCCCCC(=O)O | inactive
41 | O=C(O)CCCc1ccc(N(CCCl)CCCl)cc1 | inactive
42 | OC[C@@H](O)[C@H]1O[C@@H]2O[C@H](C(Cl)(Cl)Cl)O[C@@H]2[C@H]1O | inactive
43 | CC(C)c1cccc(C(C)C)c1O | inactive and 43.6 µM (active)
44 | CC(C)CCCCCCOC(=O)c1ccccc1C(=O)OCCCCCCC(C)C | inactive
45 | O=P1(NCCCl)OCCCN1CCCl (stereo not drawn) | inactive
46 | CNC(=O)O/N=C(\SC)C(=O)N(C)C | inactive
47 | O=C(O)Cc1ccccc1 | inactive
48 | N#Cc1cccc(C#N)c1 | inactive
49 | Oc1c(Br)cc(Br)cc1Br | inactive
50 | c1ccc2c(c1)CCCC2 | inactive
51 | O=[N+]([O-])c1ccc(Cl)cc1 | inactive

Row | SMILES | Potency
52 | C/C=C/c1ccc2c(c1)OCO2 | inactive
53 | CN(C)C(=O)C(c1ccccc1)c1ccccc1 | inactive
54 | CC12CC1(C)C(=O)N(c1cc(Cl)cc(Cl)c1)C2=O (stereo not drawn) | inactive
55 | Cc1ccccc1N | inactive
56 | Clc1cnc(Oc2ccc(Oc3ncc(Cl)cc3Cl)cc2)c(Cl)c1 | inactive
57 | CC(=O)/C=C/c1ccccc1 | inactive
58 | CC(=O)C1CCOC1=O (stereo not drawn) | inactive
59 | Cc1ccc(N=C=O)cc1N=C=O | inactive
60 | C=CC(=O)OCCCCCC(C)C | inactive
61 | COC(=O)Nc1cccc(OC(=O)Nc2cccc(C)c2)c1 | inactive
62 | O=S(=O)(O)OOS(=O)(=O)O | inactive
63 | Cc1ccc(N)cc1 | inactive
64 | CC[N+](=O)[O-] | inactive
65 | CN1C(=O)CCS(=O)(=O)C1c1ccc(Cl)cc1 (stereo not drawn) | inactive
66 | C=CC(=O)OCC(CC)CCCC (stereo not drawn) | inactive

Test: A CellTox Green Cytotoxicity Assay to monitor cytotoxicity in HepG2 cells - 32 hour (AID 1224883); further: nearly all actives have a fitted effect of over 50% in size; further: potency means the concentration at half of the fitted maximal effect
Settings: CellTox Green fluorescence; series mostly up to 76.8 µM
Outline: as §1

Row | SMILES | Potency
67 | [N-]=[N+]=CC(=O)OC[C@H](N)C(=O)O | 38.9 µM (active) and inactive
68 | CCOP(=S)(OCC)Oc1ccc([N+](=O)[O-])cc1 | inactive
69 | Cl[C@H]1OCCO[C@@H]1Cl | inactive
70 | Nc1ccc(N)cc1 | inactive
71 | CCCCCCCCCCCCCCCCCC(=O)O | inactive
72 | CC(C)c1cccc(C(C)C)c1O | 43.6 µM (active) and inactive
73 | O=P1(NCCCl)OCCCN1CCCl (stereo not drawn) | inactive
74 | N#Cc1cccc(C#N)c1 | inactive
75 | O=[N+]([O-])c1ccc(Cl)cc1 | inactive
76 | C/C=C/c1ccc2c(c1)OCO2 | inactive
77 | CN(C)C(=O)C(c1ccccc1)c1ccccc1 | inactive
78 | Cc1ccccc1N | inactive
79 | Clc1cnc(Oc2ccc(Oc3ncc(Cl)cc3Cl)cc2)c(Cl)c1 | inactive
80 | CC(=O)/C=C/c1ccccc1 | inactive
81 | CC(=O)C1CCOC1=O (stereo not drawn) | inactive
82 | Cc1ccc(N=C=O)cc1N=C=O | inactive
83 | COC(=O)Nc1cccc(OC(=O)Nc2cccc(C)c2)c1 | 49 µM (active)
84 | O=S(=O)(O)OOS(=O)(=O)O | inactive
85 | Cc1ccc(N)cc1 | inactive
86 | CC[N+](=O)[O-] | inactive
87 | CN1C(=O)CCS(=O)(=O)C1c1ccc(Cl)cc1 (stereo not drawn) | inactive
88 | C=CC(=O)OCC(CC)CCCC (stereo not drawn) | inactive
